Test results as given in publication PMC5540273 (PLoS ONE, 2017).

How the values were obtained:
Details in all cases: concentration: 1 μM, replicates: in singlicate; n = 1
[1] = tested on: FLT3-autoinhibited
[2] = tested on: FLT3
[3] = tested on: FLT4
[4] = tested on: FRK
[5] = tested on: FYN
[6] = tested on: GAK
[7] = tested on: T1, GCN2(Kin.Dom.2,S808G)
T1 construct: gene EIF2AK4

[8] = tested on: GRK1
[9] = tested on: T2, GRK2
T2 construct: gene ADRBK1

[10] = tested on: T3, GRK3
T3 construct: gene ADRBK2

[11] = tested on: GRK4
[12] = tested on: GRK7
[13] = tested on: GSK3A
[14] = tested on: GSK3B
[15] = tested on: T4, HASPIN
T4 construct: gene GSG2

[16] = tested on: HCK
[17] = tested on: HIPK1
[18] = tested on: HIPK2
[19] = tested on: HIPK3
[20] = tested on: HIPK4
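Note: KINOMEscan kinase panel screen.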

| SMILES | %Inh [1] [%] | %Inh [2] [%] | %Inh [3] [%] | %Inh [4] [%] | %Inh [5] [%] | %Inh [6] [%] | %Inh [7] [%] | %Inh [8] [%] | %Inh [9] [%] | %Inh [10] [%] | %Inh [11] [%] | %Inh [12] [%] | %Inh [13] [%] | %Inh [14] [%] | %Inh [15] [%] | %Inh [16] [%] | %Inh [17] [%] | %Inh [18] [%] | %Inh [19] [%] | %Inh [20] [%] |
| --- | --- | --- | --- | --- | --- | --- | --- | --- | --- | --- | --- | --- | --- | --- | --- | --- | --- | --- | --- | --- |
| COc1ccc(Nc2nccc(N3CCC(NC(=O)Nc4cccc(C(C)=O)c4)C3)n2)cc1 (stereo not shown) [GSK1379731] | 0 | 34 | 4 | 0 | 1 | 0 | 0 | 0 | 0 | 4 | 0 | 0 | 22 | 7 | 17 | 0 | 0 | 0 | 1 | 0 |
| Fc1ccc(-c2ncn(CCCN3CCOCC3)c2-c2cccnc2)cc1 [SB-211743] | 0 | 9 | 0 | 0 | 0 | 2 | 8 | 16 | 0 | 7 | 14 | 0 | 24 | 20 | 41 | 34 | 38 | 0 | 18 | 4 |
| Cc1cccc(-c2nc(Nc3ccc4ncsc4c3)c3ccccc3n2)n1 [GW867588] | 12 | 2 | 0 | 0 | 4 | 0 | 4 | 0 | 9 | 0 | 0 | 7 | 3 | 5 | 16 | 24 | 0 | 11 | 0 | 6 |
| Cc1c2ccc(N(C)c3ccnc(Nc4cccc(S(N)(=O)=O)c4)n3)cc2nn1Cc1ccccc1.Cl.Cl [GW787226] | 29 | 98.5 | 99.9 | 65 | 75 | 0 | 62 | 0 | 0 | 0 | 21 | 0 | 0 | 0 | 0 | 91.7 | 23 | 0 | 0 | 0 |
| COCCNC(=O)c1ccc(-c2cc(C(=O)NC3CC3)cc(F)c2C)cc1 [GW868318] | 0 | 15 | 5 | 32 | 2 | 0 | 12 | 32 | 0 | 18 | 7 | 28 | 0 | 42 | 0 | 24 | 23 | 15 | 35 | 17 |
